Source: PubChem BioAssay (National Center for Advancing Translational Sciences (NCATS))
Hits are enriched below; roughly 3.8% of the tested compounds scored in any of these assays.
TrxR1 substrate: rat thioredoxin reductase 1 substrate activity. hit rate 0.01% among 390,000. AID 588456. purified TrxR1 substrate turnover, NADPH consumption readout. Potency, µM (highest dose often 114 µM), without a hit: at the top dose activity change, negative = substrate turnover. O89049; note: nearly all actives have a fitted effect of over 50% in size
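Rat TrxR1, dispensed at 90 nM, was prereduced with 400 uM NADPH (final) for 5 min at ~22 deg C, then incubated with compound 15 min before 400 uM selenite. A first-read NADPH fluorescence drop versus no-compound background flagged substrates.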
VDR inhibitor: blocks the human vitamin D receptor | P11473 | VDR-SRC2-3 peptide fluorescence polarization, 2 h | Potency, µM, for the others: max response, negative = inhibition, usual class: inhibitors | hit rate 0.93% among 400,000
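Fluorescence polarization assay measuring small-molecule disruption of VDR binding to the coregulator peptide SRC2-3. Compounds were pin-transferred (23 nl) into the reagent mix and incubated 2 h at room temperature before reading.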
KAT2A inh: GCN5L2 (KAT2A) acetyltransferase inhibition | Q92830 | GCN5L2 HAT assay, ThioGlo1 CoA-SH fluorescence | Potency, µM (series often up to 58.9 µM), for the others: top-dose activity change, negative = inhibition, most hits filed as inhibitors | hit rate 0.21% among 390,000
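Enzyme at 20nM final was mixed with library compounds for 15 min at room temperature. Peptide H3(1-25) at 75uM, acetyl-CoA at 70uM and ThioGlo1 at 50uM were then added. Plates were read immediately and after 20 min (Ex340nm/Em540nm).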
Sfp PPTase inh: blocks B. subtilis Sfp PPTase activity. Biochemical Sfp PPTase activity, qHTS. Potency, µM, for inactives: largest response in the series, negative = inhibition, most hits filed as inhibitors. hit rate 3.5% among 310,000. AID 1490;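 note: the enzyme is Sfp with the accession as filed and its product quenches rhodamine fluorescence; 0% = enzyme reaction without inhibitor and -100% = no enzyme wells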
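After 15 min at room temperature with compound, 15 nM Sfp received 5 uM rhodamine-CoA plus 12.5 uM BHQ-2-ybbR (50 mM Hepes pH 7.6, 10 mM MgCl2). Rate came from the fluorescence difference over 30 min, ex 525/em 598 nm.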
GLS inhibitor: blocks human kidney-isoform glutaminase activity; hit rate 0.21% among 410,000; Potency, µM (highest dose often 45.5 µM), without a hit: at the top dose activity change, negative = inhibition, most hits filed as inhibitors; GLS enzymatic activity, qHTS titration
Target sequence (O94925 whole entry, looked up, canonical isoform): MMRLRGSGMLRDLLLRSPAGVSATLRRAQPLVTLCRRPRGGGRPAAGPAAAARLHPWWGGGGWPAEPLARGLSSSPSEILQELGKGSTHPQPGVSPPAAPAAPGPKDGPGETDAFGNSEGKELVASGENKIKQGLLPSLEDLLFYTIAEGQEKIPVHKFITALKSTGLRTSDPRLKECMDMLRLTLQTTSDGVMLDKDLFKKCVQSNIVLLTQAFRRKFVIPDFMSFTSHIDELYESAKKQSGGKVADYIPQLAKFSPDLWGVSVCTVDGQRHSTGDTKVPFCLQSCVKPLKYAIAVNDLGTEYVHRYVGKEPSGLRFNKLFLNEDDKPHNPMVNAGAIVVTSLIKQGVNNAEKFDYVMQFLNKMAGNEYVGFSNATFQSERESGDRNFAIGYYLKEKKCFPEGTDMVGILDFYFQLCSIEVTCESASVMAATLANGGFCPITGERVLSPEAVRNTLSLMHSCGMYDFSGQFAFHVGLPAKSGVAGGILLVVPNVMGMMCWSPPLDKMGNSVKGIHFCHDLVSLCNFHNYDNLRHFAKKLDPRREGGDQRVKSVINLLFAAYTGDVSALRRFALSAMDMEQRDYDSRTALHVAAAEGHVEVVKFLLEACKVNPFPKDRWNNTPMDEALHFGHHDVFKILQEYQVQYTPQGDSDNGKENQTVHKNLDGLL
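Two-point fluorescence kinetic (t0, 30 min RT) for hKGA; glutamate detected via glutamate oxidase–HRP–Amplex Red. Substrate: 1 mM L-glutamine solution; buffer 45 mM KH2PO4, pH 8.2.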
TrxR1 inh: blocks rat thioredoxin reductase 1 | O89049 | recombinant rTrxR1, NADPH fluorescence consumption, selenite substrate | Potency, µM (highest dose often 114 µM), for inactives: at the top dose activity change, negative = inhibition, hits mostly inhibitors | hit rate 1% among 390,000 | AID 588453; note: nearly all actives have a fitted effect of over 65% in size
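Rat TrxR1 (90 nM in the dispensed reagent) was pre-reduced with 400 uM NADPH for 5 min at room temperature, then incubated with compound for 15 min. After 400 uM selenite was added, NADPH fluorescence (Ex 340/Em 450 nm) was followed for 8 min.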
The depositor's hits bear a star; i = inactive; ? = inconclusive; / = no result shown; ! = a repeat was not active; [ ] = remark or other dose. Calls come from the whole dose curve; as a rule, active = well fitted curve in the direction sought with a large enough effect; inconclusive = small, poorly fitted or top-dose-only effect, or another doubt; inactive = no such curve, though single readings can be large; an effect the other way counts as inactive or inconclusive. Unless noted, % is set by controls: 0 for no effect and ±100 for the full control effect; potency is the fitted concentration of half-maximal effect.

SMILES	TrxR1 substrate	VDR inhibitor	KAT2A inh	Sfp PPTase inh	GLS inhibitor	TrxR1 inh
COc1ccc(NC(=O)c2ccc3c(c2)NC(=O)CS3)cc1	0.0%	-4.6%	-3.5%	/	-3.7%	-3.8%
O=C(O)CCC(=O)N1CCC[C@H]1C(=O)O	4.7%	4.0%	-14.0%	-3.1%	-8.6%	17.6%
CSCCC(=O)Nc1ccc(C(C)=O)cc1	1.5%	-2.3%	-1.9%	18.1%	0.3%	?
O=[N+]([O-])c1ccc2c(c1N1CCCCC1)=NC1(CCCCC1)[N+]=2[O-]	-17.2%[57.1 µM]	-9.2%	-5.5%	25.1µM*	-19.7%	-38.9%
CC(C)Oc1ccc(-c2cc(C(=O)NCCN3CCOCC3)c3ccccc3n2)cc1	21.8%[57.1 µM]	5.8%	-7.9%	79.4µM*	8.8%	3.3%[57.1 µM]
CCC(NC(C)C)C(O)c1ccc(O)c(O)c1 (stereo not drawn)	5.5%[57.1 µM]	50.1µM*!	-4.2%	?	11.2%	?
O=C(CCNS(=O)(=O)c1ccc(Br)cc1)NC1CCCCC1	0.9%	1.1%	?	15.3%	5.4%	2.1%
COc1ccc(-c2cc(=O)c3c(O)c(OC)c(OC)c(OC)c3o2)cc1	6.5%[11.4 µM]	-0.4%	-6.0%	15.3%	11.2%	3.7%[11.4 µM]
CCN(CC)c1ccc2c(-c3ccc(S(=O)(=O)O)cc3S(=O)(=O)[O-])c3ccc(=[N+](CC)CC)cc-3oc2c1	9.6%[57.1 µM]	39.8µM*	?	89.1µM*	?	-1.9%[57.1 µM]
CNC(CC(=O)c1ccc([N+](=O)[O-])cc1)C(Cl)(Cl)Cl (stereo not drawn)	?	17.8µM*	1.8%	10µM*	?	0.631µM*
COc1ccccc1-n1c(-c2ccco2)n[nH]c1=S	14.7%	-12.6%	-14.0%	-24.4%	1.5%	-4.7%
CCN1CCN(C(=S)c2ccc(Br)cc2)CC1	0.6%	?	-0.8%	14.1µM*	1.1%	3.9%
Oc1ccc(/C=N/Nc2nc(N3CCCC3)nc(N3CCCC3)n2)cc1O	-2.1%[57.1 µM]	-14.3%	-2.9%	20µM*	0.4%	-4.3%[57.1 µM]
O=C1/C(=C/c2ccc(O)c(O)c2)Oc2cc(O)ccc21	-0.6%[57.1 µM]	-10.5%	-16.2%	?	8.91µM*	-3.9%[57.1 µM]
COc1ccc(CCNC(=O)CSc2cc(=O)[nH]c(N)n2)cc1OC	10.1%[57.1 µM]	-8.6%	-7.1%	6.3%	0.3%	16.5%[57.1 µM]
COc1cc(CN2CCc3c([nH]c4ccccc34)C2)cc(OC)c1	-3.7%[57.1 µM]	50.1µM*	0.8%	1.6%	?	6.3%[57.1 µM]
COC(=O)Cc1c(C)c2ccc3c(c2oc1=O)CN(Cc1ccccc1Cl)CO3	i	11.9%	?	/	24.3%	?
CC(=O)c1ccc(N2CCC(C(=O)O)CC2)cc1	-3.7%	0.0%	-11.2%	10.7%	8.0%	8.7%
COCCNC(=S)N1CCN(C(c2ccccc2)c2ccccc2)CC1	0.3%	1.9%	?	10.5%	4.4%	11.6%
COc1ccccc1NC(=O)Cn1nnc2sc3c(c2c1=O)CC(C)(C)OC3	-12.0%	-19.4%	3.2%	10.9%	0.6%	-20.2%
CCOc1ccccc1Nc1nnc(SCC(=O)Nc2nc(-c3ccc(OC)cc3)cs2)s1	2.2%	8.4%	-1.5%	7.7%	11.7%	-4.7%
COC(=O)C1=C(CSc2nc3c(cc2C#N)CN(C)CC3)OC(N)=C(C#N)C1c1ccccc1F (stereo not drawn)	6.6%	9.6%	-9.2%	22.4µM*	3.4%	?
CC(C)(C)c1ccc(S(=O)(=O)NC(=O)C2(C)CCN2C(=O)C2CCCCC2)cc1 (stereo not drawn)	/	/	/	/	5.7%	/
CC(/C=C/c1ccc(C)o1)=C\C(=O)O	1.8%	?	?	10µM*	4.3%	?
Cc1ccc(NC(=O)C(c2ccc(Cl)cc2)N2CCOCC2)cc1 (stereo not drawn)	7.1%	9.9%	-10.1%	13.1%	-0.5%	8.7%
SMILES	TrxR1 substrate	VDR inhibitor	KAT2A inh	Sfp PPTase inh	GLS inhibitor	TrxR1 inh
COc1ccc(C(=O)N=c2c(C#N)cc3c(=O)n4cccc(C)c4nc3n2Cc2ccco2)cc1	/	/	-9.5%	56.2µM*	/	/
CC(Oc1ccccc1)C(=O)N=C1SC2CS(=O)(=O)CC2N1Cc1ccc(F)cc1 (stereo not drawn)	0.3%	8.1%	-15.8%	18.4%	-0.8%	18.5%
CC1Cc2ccccc2N1C(=O)CNc1cccc(S(=O)(=O)N2CCCC2)c1 (stereo not drawn)	1.7%[57.1 µM]	25.1µM*	-16.1%	2.4%	?	12.7%[57.1 µM]
NS(=O)(=O)c1ccc(NC(=O)c2ccccc2C(=O)N2CCCCC2)cc1	-6.8%	5.8%	1.7%	10.8%	11.7%	-3.9%
COc1ccc2[nH]c(C(=O)O)c(NS(=O)(=O)c3ccc(Cl)s3)c2c1	-2.4%	2.8%	-6.3%	1.3%	-4.4%	9.2%
O=C(NC1CCCCC1)C(c1ccccc1)N(C(=O)Cc1ccsc1)c1ccccc1 (stereo not drawn)	16.6%	-9.3%	-9.8%	-6.1%	-0.8%	30.8%
NC(=O)N/N=C/c1ccc(N2CCOCC2)s1	-3.2%	-15.9%	-2.8%	79.4µM*	35.0%	-32.9%
Cc1sc2nc(Cc3ccccc3)[nH]c(=O)c2c1-c1ccccc1	-16.5%[57.1 µM]	3.0%	-3.4%	7.3%	4.5%	17.9%[57.1 µM]
O=C(O)c1ccc2c3c1cccc3c(=O)n1c3ccccc3nc21	/	-6.2%	?	30.1%	/	/
Cc1ccc(C(=O)Nn2c(O)c(C=C3N=c4ccccc4=N3)sc2=S)cc1	4.9%	-14.2%	-4.3%	50.1µM*	-3.4%	5.3%
c1ccc(CNc2oc(-c3ccccc3)nc2-c2ccccc2)cc1	/	14.1µM*	/	-12.5%	/	/
O=[N+]([O-])c1ccc(O)c2ncccc12	?	39.8µM*!	4.8%	-24.9%	7.4%	?
O=C(CN1CC[n+]2c(-c3cccs3)csc21)c1ccc(-c2ccccc2)cc1	1.4%[57.1 µM]	?	-24.1%	-13.7%	-33.6%	-2.4%[57.1 µM]
COc1cccc(OC)c1C(=O)Nc1cccc(-c2nc3cc(C)cc(C)c3o2)c1	4.5%[11.4 µM]	-16.8%	2.4%	/	-0.3%	16.5%
